About 8,800 targets were measured; listed, in parts, are those with a hit and a random draw of the rest. About 0.5% of all pairs of compound and target were hits. Values without a mark were called inactive.
Assays:
Test in all cases: log2 fold change, soluble protein after heating vs DMSO (PISA); higher = thermal stabilisation; K562 lysate, 10 uM; active = over 0.2 and 3.5 SD of the protein, either way, in both replicates (recomputed)
[1] = compound: C#Cc1cccc(Nc2ncnc3cc(OCCOC)c(OCCOC)cc23)c1 [erlotinib]
Outline: (§1)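 Values give the log-two fold change in thermal stability against solvent controls, from duplicates. Crude K562 extract at 1 mg/mL protein, made by dounce homogenisation in PBS pH 7.4 with 1 mM MgCl2, was treated with 10 μM compound for 30 min. After 3 min heating across 48°C-58°C, aliquots were pooled, adjusted to 0.5% NP-40 at 4°C and centrifuged at 21,000xg for 90 min. The supernatant was measured by TMTpro 16plex LC-MS/MS with channel sums equalised.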

[2] = compound: C/C(=N\NC(=O)C1=CC(=CC=C1)S(=O)(=O)N2CCOCC2)/C3=C(C=CC(=C3)Cl)O
Outline: as §1

[3] = compound: C1=CC(=CC=C1C2=NC3=C(N2)C=C(C=C3)C(=O)N)OC4=CC=C(C=C4)Cl
Outline: as §1

[4] = compound: C1=CC2=C(C=CC(=C2)/C=C\3/C(=O)NC(=NCC4=CC=CS4)S3)N=C1
Outline: as §1

[5] = compound: C1=CC2=NC=CN=C2C=C1/C=C/3\C(=O)NC(=O)S3
Outline: as §1

[6] = compound: C1=CC=C(C=C1)C2=NC(=C(N2)C3=CC=NC=C3)C4=CC(=C(C=C4)Cl)O
Outline: as §1

[7] = compound: C1=CC=C2C(=C1)C3=NNC4=CC=CC(=C43)C2=O
Outline: as §1

[8] = compound: C1CCN(C1)C(=O)NC2=CC=CC(=C2)NC3=NC=C(C(=N3)NCCC4=CN=CN4)Br
Outline: as §1

[9] = compound: C1CN(CCC1(CC2=CC=C(C=C2)Cl)N)C3=NC=NC4=C3C=CN4
Outline: as §1

[10] = compound: C1COCCN1CCN2C3=CC=CC=C3N=C2NC(=O)C4=CC(=CC=C4)[N+](=O)[O-] [IRAK-1-4 Inhibitor I]
Outline: as §1

[11] = compound: C=CC(=O)N1CCC[C@@H](n2nc(-c3ccc(Oc4ccccc4)cc3)c3c(N)ncnc32)C1 [ibrutinib]
Outline: as §1

[12] = compound: CC(=O)c1cnc2ccc(-c3cc(Cl)c(O)c(Cl)c3)nc2c1N[C@H]1CC[C@H](CN(C)C)CC1
Outline: as §1

[13] = compound: CC(C)(C)Cn1c(N)nc2ccc(-c3[nH]c(C(C)(C)C)nc3-c3ccc(F)cc3)nc21 [ralimetinib]
Outline: as §1

[14] = compound: CC(C)(O)CC(=O)NCCn1ccc2ncnc(Nc3ccc(Oc4cccc(C(F)(F)F)c4)c(Cl)c3)c21
Outline: as §1

[15] = compound: CC(C)C1=C2N=C(C=C(N2N=C1)NCC3=CC=CC=C3)NCCCCCCN
Outline: as §1

[16] = compound: CC1=C(C(CC(=O)N1)C2=CC=C(C=C2)C(F)(F)F)C(=O)NC3=C(C=C4C(=C3)C=NN4)F
Outline: as §1

[17] = compound: CC1=C(C2=C(C=C1)C(=O)C3=CC=CC=C3N2CCCN)C
Outline: as §1

[18] = compound: CC1=C(C=C(C=C1)NC(=O)C2=CC(=CC=C2)C(C)(C)C#N)NC3=CC4=C(C=C3)N=CN(C4=O)C
Outline: as §1

[19] = compound: CC1=C(C=C(C=C1)NC(=O)C2=CC(=CC=C2)N(C)C)NC(=O)C3=CC=C(C=C3)O
Outline: as §1

[20] = compound: CC1=CC=C(C=C1)SC2=C3C=C(SC3=CN=C2)C(=O)N
Outline: as §1

Chain of UniProt P00156 (P00156 whole entry, looked up): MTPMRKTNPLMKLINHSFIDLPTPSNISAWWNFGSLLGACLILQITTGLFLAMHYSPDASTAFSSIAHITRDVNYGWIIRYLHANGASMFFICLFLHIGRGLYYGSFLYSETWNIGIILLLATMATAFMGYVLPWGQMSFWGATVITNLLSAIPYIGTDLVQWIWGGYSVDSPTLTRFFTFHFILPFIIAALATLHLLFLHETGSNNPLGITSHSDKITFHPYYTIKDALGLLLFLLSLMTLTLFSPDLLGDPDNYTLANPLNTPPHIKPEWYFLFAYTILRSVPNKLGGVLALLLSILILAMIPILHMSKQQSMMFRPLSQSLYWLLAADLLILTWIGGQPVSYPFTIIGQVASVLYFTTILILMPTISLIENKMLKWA
Chain of UniProt P43246 (P43246 whole entry, looked up): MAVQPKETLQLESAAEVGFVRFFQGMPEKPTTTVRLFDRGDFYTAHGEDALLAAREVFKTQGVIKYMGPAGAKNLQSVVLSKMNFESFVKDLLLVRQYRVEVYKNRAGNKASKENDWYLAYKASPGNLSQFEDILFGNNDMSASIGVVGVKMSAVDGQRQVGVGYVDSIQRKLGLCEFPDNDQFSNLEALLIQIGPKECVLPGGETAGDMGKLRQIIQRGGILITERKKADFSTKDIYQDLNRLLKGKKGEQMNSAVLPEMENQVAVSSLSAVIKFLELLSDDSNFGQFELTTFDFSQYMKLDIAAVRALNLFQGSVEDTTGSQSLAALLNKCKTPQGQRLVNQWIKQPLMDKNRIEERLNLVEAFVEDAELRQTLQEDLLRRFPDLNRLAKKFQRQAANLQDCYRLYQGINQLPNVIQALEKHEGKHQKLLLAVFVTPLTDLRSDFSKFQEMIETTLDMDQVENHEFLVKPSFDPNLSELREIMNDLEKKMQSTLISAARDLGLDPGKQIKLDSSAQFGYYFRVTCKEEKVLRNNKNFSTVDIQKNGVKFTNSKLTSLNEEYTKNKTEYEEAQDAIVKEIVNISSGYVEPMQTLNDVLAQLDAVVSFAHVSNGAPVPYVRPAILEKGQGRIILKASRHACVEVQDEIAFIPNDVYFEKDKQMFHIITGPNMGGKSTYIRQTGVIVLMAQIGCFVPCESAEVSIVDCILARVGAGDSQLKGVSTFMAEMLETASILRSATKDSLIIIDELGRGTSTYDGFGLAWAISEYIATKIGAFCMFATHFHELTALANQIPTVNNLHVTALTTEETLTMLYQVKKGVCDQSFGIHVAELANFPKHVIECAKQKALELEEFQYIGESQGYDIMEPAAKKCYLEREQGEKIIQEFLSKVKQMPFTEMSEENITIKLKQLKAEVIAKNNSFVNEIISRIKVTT
Chain of UniProt Q96RE7 (Q96RE7 whole entry, looked up): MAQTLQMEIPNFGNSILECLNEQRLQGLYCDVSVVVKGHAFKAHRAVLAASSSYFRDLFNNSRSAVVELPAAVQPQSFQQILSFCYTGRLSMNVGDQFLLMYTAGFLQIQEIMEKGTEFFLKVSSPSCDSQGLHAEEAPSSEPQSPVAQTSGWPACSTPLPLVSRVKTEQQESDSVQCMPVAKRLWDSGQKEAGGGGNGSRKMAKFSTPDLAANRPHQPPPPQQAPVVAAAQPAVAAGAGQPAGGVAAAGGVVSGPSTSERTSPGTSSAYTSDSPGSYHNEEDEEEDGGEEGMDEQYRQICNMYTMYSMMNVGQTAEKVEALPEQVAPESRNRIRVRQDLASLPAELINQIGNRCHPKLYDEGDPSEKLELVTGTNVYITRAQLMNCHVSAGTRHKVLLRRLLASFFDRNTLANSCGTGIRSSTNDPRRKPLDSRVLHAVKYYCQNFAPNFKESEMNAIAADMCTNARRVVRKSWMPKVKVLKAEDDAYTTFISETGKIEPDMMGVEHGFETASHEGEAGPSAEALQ
Chain of UniProt Q9Y314 (Q9Y314 whole entry, looked up): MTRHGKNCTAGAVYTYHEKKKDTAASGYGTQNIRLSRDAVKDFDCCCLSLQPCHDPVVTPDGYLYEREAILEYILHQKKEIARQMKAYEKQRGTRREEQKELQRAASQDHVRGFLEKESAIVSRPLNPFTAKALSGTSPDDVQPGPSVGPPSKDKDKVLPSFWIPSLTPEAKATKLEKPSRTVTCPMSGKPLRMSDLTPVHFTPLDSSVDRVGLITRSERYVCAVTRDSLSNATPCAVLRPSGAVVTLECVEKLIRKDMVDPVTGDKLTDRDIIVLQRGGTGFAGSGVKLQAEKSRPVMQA
Chain of UniProt Q5SRE5 (Q5SRE5 whole entry, looked up): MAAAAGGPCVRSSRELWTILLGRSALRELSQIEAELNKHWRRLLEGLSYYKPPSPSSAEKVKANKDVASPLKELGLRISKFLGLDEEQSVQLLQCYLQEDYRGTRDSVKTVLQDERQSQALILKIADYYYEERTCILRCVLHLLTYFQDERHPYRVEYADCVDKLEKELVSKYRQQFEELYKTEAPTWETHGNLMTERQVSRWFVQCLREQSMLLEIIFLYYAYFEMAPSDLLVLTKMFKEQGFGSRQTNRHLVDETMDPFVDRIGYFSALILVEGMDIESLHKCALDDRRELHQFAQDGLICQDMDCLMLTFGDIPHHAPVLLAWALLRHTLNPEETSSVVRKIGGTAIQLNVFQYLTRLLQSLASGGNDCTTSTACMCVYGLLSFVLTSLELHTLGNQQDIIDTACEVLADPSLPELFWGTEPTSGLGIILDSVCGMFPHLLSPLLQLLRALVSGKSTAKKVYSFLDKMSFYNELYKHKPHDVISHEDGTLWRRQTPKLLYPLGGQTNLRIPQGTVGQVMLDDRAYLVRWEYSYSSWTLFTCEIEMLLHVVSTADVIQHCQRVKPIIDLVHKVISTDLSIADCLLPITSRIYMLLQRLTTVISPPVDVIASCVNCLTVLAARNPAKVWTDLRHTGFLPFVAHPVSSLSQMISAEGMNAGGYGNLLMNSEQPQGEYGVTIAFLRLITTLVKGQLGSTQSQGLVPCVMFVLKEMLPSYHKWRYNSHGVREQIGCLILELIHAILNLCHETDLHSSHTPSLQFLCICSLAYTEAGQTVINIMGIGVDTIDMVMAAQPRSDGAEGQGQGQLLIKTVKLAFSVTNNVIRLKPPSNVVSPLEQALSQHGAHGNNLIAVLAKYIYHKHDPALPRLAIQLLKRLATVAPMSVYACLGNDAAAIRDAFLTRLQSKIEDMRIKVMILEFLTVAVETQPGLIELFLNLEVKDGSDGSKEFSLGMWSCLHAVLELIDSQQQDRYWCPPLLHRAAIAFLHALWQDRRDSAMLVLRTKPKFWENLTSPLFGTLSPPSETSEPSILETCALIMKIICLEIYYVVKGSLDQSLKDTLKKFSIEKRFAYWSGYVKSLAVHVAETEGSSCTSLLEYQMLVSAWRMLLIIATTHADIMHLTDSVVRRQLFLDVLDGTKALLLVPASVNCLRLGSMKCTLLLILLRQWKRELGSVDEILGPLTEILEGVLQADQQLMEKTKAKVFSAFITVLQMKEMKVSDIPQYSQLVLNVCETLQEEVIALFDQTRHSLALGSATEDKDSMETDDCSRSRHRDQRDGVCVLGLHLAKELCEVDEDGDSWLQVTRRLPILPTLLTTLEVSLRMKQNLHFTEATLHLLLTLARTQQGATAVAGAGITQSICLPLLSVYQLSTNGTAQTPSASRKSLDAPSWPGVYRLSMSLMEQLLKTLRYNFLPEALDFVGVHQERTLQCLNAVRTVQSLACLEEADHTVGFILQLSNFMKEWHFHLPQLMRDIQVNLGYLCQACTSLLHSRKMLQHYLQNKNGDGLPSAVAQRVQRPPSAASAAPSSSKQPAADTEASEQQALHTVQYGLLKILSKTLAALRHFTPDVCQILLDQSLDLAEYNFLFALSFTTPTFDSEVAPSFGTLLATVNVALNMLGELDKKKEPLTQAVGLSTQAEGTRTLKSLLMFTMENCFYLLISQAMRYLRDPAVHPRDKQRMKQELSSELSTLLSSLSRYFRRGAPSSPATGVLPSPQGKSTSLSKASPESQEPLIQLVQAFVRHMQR
Chain of UniProt Q9Y5N5 (Q9Y5N5 whole entry, looked up, one chain of several): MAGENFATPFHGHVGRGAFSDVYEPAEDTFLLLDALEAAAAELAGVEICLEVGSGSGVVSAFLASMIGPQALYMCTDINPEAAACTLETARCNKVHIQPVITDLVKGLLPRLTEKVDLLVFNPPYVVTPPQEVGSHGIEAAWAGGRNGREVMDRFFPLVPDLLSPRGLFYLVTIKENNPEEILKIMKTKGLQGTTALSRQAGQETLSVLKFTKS
Chain of UniProt Q969R2 (Q969R2 whole entry, looked up): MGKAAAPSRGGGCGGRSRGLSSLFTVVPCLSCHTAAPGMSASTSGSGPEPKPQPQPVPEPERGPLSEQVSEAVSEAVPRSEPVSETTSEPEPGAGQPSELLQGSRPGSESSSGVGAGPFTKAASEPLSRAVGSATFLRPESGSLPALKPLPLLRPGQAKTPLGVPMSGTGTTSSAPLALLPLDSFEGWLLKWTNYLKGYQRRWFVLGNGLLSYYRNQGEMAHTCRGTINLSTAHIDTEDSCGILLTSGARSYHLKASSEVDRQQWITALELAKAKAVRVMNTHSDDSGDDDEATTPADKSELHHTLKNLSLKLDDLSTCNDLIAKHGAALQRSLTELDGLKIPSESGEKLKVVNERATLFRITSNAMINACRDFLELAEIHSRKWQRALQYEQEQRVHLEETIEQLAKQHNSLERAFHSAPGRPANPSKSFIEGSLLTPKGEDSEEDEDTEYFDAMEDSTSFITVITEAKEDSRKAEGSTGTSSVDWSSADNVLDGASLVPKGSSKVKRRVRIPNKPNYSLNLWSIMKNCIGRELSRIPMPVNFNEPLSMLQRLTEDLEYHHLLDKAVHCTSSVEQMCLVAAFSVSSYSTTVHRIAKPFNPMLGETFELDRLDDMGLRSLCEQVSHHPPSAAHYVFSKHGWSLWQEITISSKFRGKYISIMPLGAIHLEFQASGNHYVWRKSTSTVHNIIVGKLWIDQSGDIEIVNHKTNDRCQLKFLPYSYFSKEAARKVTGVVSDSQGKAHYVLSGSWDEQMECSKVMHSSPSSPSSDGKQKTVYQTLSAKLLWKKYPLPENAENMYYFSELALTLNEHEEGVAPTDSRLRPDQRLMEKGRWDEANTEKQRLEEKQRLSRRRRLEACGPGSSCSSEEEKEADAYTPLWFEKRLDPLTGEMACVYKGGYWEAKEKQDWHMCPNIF

Target | log2 fold change [1] | log2 fold change [2] | log2 fold change [3] | log2 fold change [4] | log2 fold change [5] | log2 fold change [6] | log2 fold change [7] | log2 fold change [8] | log2 fold change [9] | log2 fold change [10] | log2 fold change [11] | log2 fold change [12] | log2 fold change [13] | log2 fold change [14] | log2 fold change [15] | log2 fold change [16] | log2 fold change [17] | log2 fold change [18] | log2 fold change [19] | log2 fold change [20]
MRPL58 (UniProt Q14197) | 0.025 | -0.005 | 0.054 | -0.003 | 0.01 | -0.002 | -0.025 | -0.078 | 0.043 | -0.012 | 0.025 | 0.032 | -0.022 | 0.006 | -0.013 | 0.089 | -0.034 | -0.035 | 0.032 | 0.053
NTPCR (UniProt Q9BSD7) | 0.015 | -0.263 | -0.007 | 0.065 | 0.031 | 0.018 | -0.045 | 0.025 | 0.046 | -0.011 | -0.004 | 0.002 | 0.014 | 0 | 0.022 | 0.018 | 0.014 | -0.002 | 0.066 | -0.001
OSBP2 (UniProt Q969R2) | -0.019 | -0.254 | 0.08 | 0.032 | -0.039 | -0.077 | -0.075 | 0.037 | -0.01 | -0.061 | 0 | 0.077 | 0.036 | -0.103 | -0.223 | -0.006 | 0.023 | 0.051 | -0.011 | 0
PARG (UniProt Q86W56) | 0.009 | -0.013 | -0.062 | 0.008 | -0.011 | 0.004 | -0.013 | 0.003 | -0.011 | 0.048 | 0.013 | 0.01 | 0.017 | -0.011 | -0.025 | -0.017 | -0.028 | 0.021 | 0.061 | 0.005
MT-CYB (UniProt P00156) | 0.076 | 0.141 | 0.027 | 0.024 | 0.015 | -0.229 | 0.126 | -0.105 | 0.025 | 0.028 | 0.133 | -0.055 | 0.001 | -0.064 | -0.094 | 0.03 | -0.107 | 0.039 | -0.093 | 0.198
NNT (UniProt Q13423) | -0.027 | 0.013 | -0.014 | -0.012 | -0.006 | -0.008 | -0.033 | 0 | 0.031 | -0.026 | 0.012 | -0.016 | -0.095 | -0.01 | -0.05 | -0.011 | -0.019 | -0.007 | 0.01 | -0.009
NUP188 (UniProt Q5SRE5) | 0.066 | 0.011 | -0.01 | 0.004 | -0.007 | -0.03 | -0.034 | 0.027 | -0.003 | 0.023 | -0.026 | 0.019 | 0.041 | -0.021 | -0.028 | -0.005 | 0.035 | -0.04 | 0.042 | -0.018
NCAPD3 (UniProt P42695) | 0.023 | 0.021 | -0.012 | 0.006 | -0.003 | 0.012 | -0.043 | -0.004 | 0.042 | 0.03 | 0.001 | -0.017 | 0.043 | -0.019 | -0.008 | 0.007 | -0.024 | -0.012 | 0.036 | -0.012
NACC1 (UniProt Q96RE7) | -0.006 | 0.038 | 0.036 | -0.023 | -0.004 | 0.01 | -0.011 | 0.023 | -0.014 | 0.009 | -0.015 | -0.001 | 0.009 | -0.003 | -0.014 | 0.039 | -0.016 | -0.022 | 0.009 | -0.022
MSH2 (UniProt P43246) | 0.003 | 0.018 | -0.028 | 0.028 | 0.013 | 0.017 | -0.019 | -0.01 | 0.012 | -0.009 | -0.009 | -0.01 | 0.019 | 0.02 | 0.019 | -0.012 | -0.014 | 0 | 0.037 | 0.019
NCAPG2 (UniProt Q86XI2) | 0.023 | -0.026 | -0.019 | 0.001 | 0.006 | -0.004 | -0.026 | 0.023 | -0.016 | 0.004 | 0.012 | -0.029 | 0.018 | 0.006 | -0.009 | 0.015 | 0.05 | -0.017 | 0.001 | -0.002
NOSIP (UniProt Q9Y314) | 0.012 | -0.001 | 0.023 | 0.022 | 0.011 | 0.025 | -0.019 | 0.003 | 0.022 | 0.01 | 0.028 | 0.037 | 0 | 0.009 | -0.014 | -0.009 | 0 | 0.047 | 0.027 | -0.009
N4BP2 (UniProt Q86UW6) | 0.04 | -0.029 | -0.09 | 0.069 | -0.015 | 0.001 | 0.106 | -0.021 | -0.068 | -0.022 | 0.094 | -0.041 | 0.038 | -0.053 | 0.047 | 0.03 | -0.011 | -0.005 | -0.034 | -0.027
MRPS18A isoform 2 (UniProt Q9NVS2) | 0.024 | -0.038 | 0.038 | 0.112 | -0.035 | -0.053 | -0.013 | 0.009 | 0.004 | 0.015 | -0.015 | 0.006 | -0.015 | -0.002 | -0.046 | 0.034 | -0.131 | 0.016 | 0.043 | -0.003
N6AMT1 (UniProt Q9Y5N5) | 0.022 | -0.053 | -0.082 | 0.02 | -0.097 | 0.013 | -0.272 | 0.005 | -0.013 | -0.022 | 0.103 | -0.03 | 0.005 | -0.006 | 0.009 | -0.045 | -0.026 | 0.01 | 0.024 | 0.027
MSI2 (UniProt Q96DH6) | -0.04 | -0.277 | 0.035 | -0.047 | 0.084 | -0.034 | -0.011 | 0.03 | 0.027 | 0.057 | 0.044 | -0.024 | 0.032 | -0.039 | 0.015 | -0.029 | 0.009 | -0.315 (active) | 0.03 | 0.054

Reference: the supplement of paper PMC10849652
